The source made the active and inactive calls. How the source made its calls: active means hit-call score of the fitted dose curve at least 0.9, where 1 is the maximum; inactive means score below 0.9.
How the values were obtained:
[1] = APR_HepG2_P-H2AX_72hr: Apredica 72-hour HepG2 Assay for H2AX Phosphorylation (AID 2282916); details: imaging, actives raise or lower the signal;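 further: phospho-histone H2A.x immunostain intensity per cell marking DNA damage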
Method in brief: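 Phospho-H2A.x imaging endpoint in HepG2 after 72 hr compound exposure (0.39–200 uM, duplicate wells). Activity derived by bidirectional curve fitting with DMSO as baseline.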

[2] = APR_HepG2_MitoticArrest_72hr: Apredica 72-hour HepG2 Assay for Mitotic Arrest (AID 2282918); details: high-content imaging, actives raise or lower the signal
Method in brief: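 HepG2 cells were exposed for 72 hr to compound at 0.39–200 uM (10 concentrations, duplicate) in 0.5% v/v DMSO, fixed in 3.7% formaldehyde, immunostained for phospho-histone H3 with Hoechst 33342 and imaged by high-content fluorescence; bidirectional fits versus DMSO.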

[3] = APR_HepG2_MicrotubuleCSK_72hr: Apredica 72-hour HepG2 Assay for Microtubule CSK Stabilty (AID 2282919); details: HepG2 microtubule cytoskeleton, high-content imaging, actives raise or lower the signal
Method in brief: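 HepG2, 72 hr cmpd exposure, 0.39–200 uM (10 pts, duplicate), 0.5% DMSO. 3.7% formaldehyde fix, 0.5% Triton perm, anti-alpha-tubulin/Cy5 plus Hoechst. HCS fluorescence intensity; bidirectional fit vs DMSO baseline; taxol as positive control.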

[4] = APR_HepG2_P-H2AX_24hr: Apredica 24-hour HepG2 Assay for H2AX Phosphorylation (AID 2282920); details: high-content imaging, actives raise or lower the signal
Method in brief: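 HepG2 human liver cells were exposed for 24 hr to compounds at 0.39–200 uM in duplicate, with 0.5% v/v DMSO final. Fixed cells were immunostained for phospho-histone H2A.x plus Hoechst 33342, imaged by HCS fluorescence, and fitted bidirectionally against DMSO.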

[5] = APR_HepG2_StressKinase_72hr: Apredica 72-hour HepG2 Assay for Stress Kinase (AID 2282921); details: HepG2 stress kinase (phospho-c-Jun) imaging, actives raise or lower the signal
Method in brief: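 Stress kinase signal reflects nuclear phospho-c-Jun staining in fixed, permeabilized cells exposed 72 h to compound at 0.39–200 uM; DMSO-normalized, fitted for increases or decreases.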

[6] = APR_HepG2_StressKinase_24hr: Apredica 24-hour HepG2 Assay for Stress Kinase (AID 2282922); details: HepG2 stress kinase (phospho-c-Jun) imaging, actives raise or lower the signal
Method in brief: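 Read-out: phospho-c-Jun immunofluorescence (Cy3 secondary) quantified by high-content imaging at 20x, nuclei defined by Hoechst 33342. Human HepG2 liver cells dosed 24 hr, 0.39–200 uM, DMSO 0.5% v/v; gain or loss of signal fitted relative to DMSO.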

[7] = APR_HepG2_MitoMass_72hr: Apredica 72-hour HepG2 Assay for Mitochondrial Mass (AID 2282924); details: high-content imaging, actives raise or lower the signal;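 further: MitoTracker Red CMXRos stain intensity per cell imaged as mitochondrial mass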
Method in brief: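 Read-out: MitoTracker Red fluorescence intensity from automated imaging (20x, six fields per well) in human HepG2 liver cells. Dosing ran 72 hr, 0.39–200 uM, 0.5% DMSO; bidirectional curve fitting versus DMSO baseline.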

[8] = APR_HepG2_NuclearSize_72hr: Apredica 72-hour HepG2 Assay for Nuclear Size (AID 2282925); details: high-content imaging, actives raise or lower the signal
Method in brief: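 Read-out: nuclear diameter from Hoechst 33342 images (ArrayScan, 20x, six fields/well), via cell-cycle image analysis. HepG2 were dosed 0.39–200 uM for 72 hr in 0.5% DMSO. Bidirectional fit relative to DMSO.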

[9] = ATG_CRE_CIS: Attagene CIS-FACTORIAL HepG2 Assay for human cAMP Responsive Element (CRE) binding protein 3 (AID 2282926); details: HepG2 CRE cis-reporter, Attagene multiplexed mRNA; actives raise or lower the signal
Method in brief: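 Capillary electrophoresis of 6-FAM-labelled, HpaI-digested PCR products quantified reporter transcripts. These came from HepG2 transiently transfected with cis-element reporters and exposed to test chemicals for 24 hours, with DMSO defining baseline activity.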

[10] = target: CCAAT/enhancer-binding protein beta (Homo sapiens) (UniProt P17676); assay: ATG_C_EBP_CIS: Attagene CIS-FACTORIAL HepG2 Assay for human CCAAT/Enhancer Binding Protein (C/EBP) beta (AID 2282927); details: HepG2 Attagene cis-factorial transcription factor reporter; actives raise or lower the signal
Method in brief: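 HepG2 transiently transfected with multiplexed reporter units under cis-regulatory promoters reporting endogenous C/EBPb activity. After 24 h exposure, reporter mRNA assayed by RT-PCR, fluorescent labelling, HpaI digestion and capillary electrophoresis; bidirectional fitting versus DMSO.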

[11] = ATG_CMV_CIS: Attagene CIS-FACTORIAL HepG2 Assay for human CMV (Internal Marker) (AID 2282928); details: HepG2 CMV promoter reporter, transcription factor profiling; actives raise or lower the signal;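 further: endpoint acts as a background internal control marker rather than a target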
Method in brief: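 Fluorescence intensity of RT-PCR-derived reporter fragments, resolved by capillary electrophoresis, gives the signal. HepG2 liver cells bearing transfected cis-element reporters were treated 24 h; activity in either direction was fit relative to DMSO-treated controls.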

[12] = target: Aryl hydrocarbon receptor (Homo sapiens) (UniProt P35869); assay: ATG_Ahr_CIS: Attagene CIS-FACTORIAL HepG2 Assay for human Aryl Hydrocarbon Receptor (Ahr) (AID 2282930); details: HepG2 AhR cis-factorial reporter transcription; actives raise or lower the signal
Method in brief: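 HepG2 cells transiently transfected with cis-element-driven multiplexed reporter units; endogenous AhR activity read as reporter mRNA 24 h after dosing, via RT-PCR, 6-FAM labelling, HpaI digestion and capillary electrophoresis. Bidirectional fit relative to DMSO.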

[13] = ATG_AP_1_CIS: Attagene CIS-FACTORIAL HepG2 Assay for human Activator Protein 1 (AP-1) (AID 2282931); details: HepG2 Attagene cis-factorial AP-1 reporter mRNA; actives raise or lower the signal
Method in brief: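 HepG2 cells transiently transfected with cis-element-driven multiplex reporter units; 24 h compound exposure. Reporter mRNA quantified by RT-PCR, FAM-labelled fragments resolved by capillary electrophoresis; bidirectional fit versus DMSO baseline.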

[14] = ATG_AP_2_CIS: Attagene CIS-FACTORIAL HepG2 Assay for human Activator Protein 2 (AP-2) (AID 2282932); details: HepG2 AP-2 cis-reporter, Attagene transcription factor profiling; actives raise or lower the signal
Method in brief: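 Read-out: fluorescent reporter mRNA via RT-PCR and capillary electrophoresis, 24 h post-dose in transiently transfected HepG2. Endogenous factors drive cis-promoter reporters; gain or loss of signal fitted bidirectionally against DMSO.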

[15] = ATG_BRE_CIS: Attagene CIS-FACTORIAL HepG2 Assay for human Bone Morphogenetic Protein (BMP) Response Element (BRE) (AID 2282933); details: HepG2 BMP response element reporter, Attagene transcription factor profiling; actives raise or lower the signal
Method in brief: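 Multiplexed cis-reporter assay, HepG2, 24 h exposure. mRNA from reporter units quantified via RT-PCR/CE; DMSO baseline; bidirectional curve fit.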

[16] = target: Retinoic acid receptor alpha (Homo sapiens) (UniProt P10276); assay: ATG_DR5_RAR_CIS: Attagene CIS-FACTORIAL HepG2 Assay for human Retinoic Acid Receptor Alpha (RARE), DR5 submotif (AID 2282934); details: HepG2 Attagene cis-factorial RARE DR5 reporter, mRNA; actives raise or lower the signal
Method in brief: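 HepG2 cells transiently transfected with multiplexed reporter units; DR5 cis-element drives reporter through endogenous transcription factors. After 24 h dosing, reporter mRNA quantified by RT-PCR, fluorescent labeling, HpaI digestion and capillary electrophoresis; bidirectional fitting versus DMSO.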

[17] = target: Transcription factor E2F1 (Homo sapiens) (UniProt Q01094); assay: ATG_E2F_CIS: Attagene CIS-FACTORIAL HepG2 Assay for human E2F Transcription Factor 1 (AID 2282935); details: HepG2 Attagene cis-reporter, E2F reporter RNA transcripts; actives raise or lower the signal
Method in brief: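 Transient MRTU transfection of HepG2; 24 h compound exposure; RNA → oligo(dT) RT → PCR → FAM label → HpaI cut → CE fluorescence. Gain/loss of signal fit against DMSO.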

[18] = ATG_DR4_LXR_CIS: Attagene CIS-FACTORIAL HepG2 Assay for human Liver X Receptor (LXR), DR4 submotif (AID 2282929); details: HepG2 Attagene DR4 cis-reporter, mRNA transcription; actives raise or lower the signal
Method in brief: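 HepG2 cells transiently transfected with cis-promoter-driven multiplexed reporter units (DR4 element) were dosed for 24 h. Reporter mRNA was quantified by RT-PCR, fluorescent primer extension, HpaI digestion and capillary electrophoresis; bidirectional fitting versus DMSO baseline.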

[19] = APR_HepG2_MitoMembPot_72hr: Apredica 72-hour HepG2 Assay for Mitochondrial Membrane Potential (AID 2282917); details: imaging, actives raise or lower the signal
Method in brief: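 HepG2 cells dosed 72 hr with compound at 0.39–200 uM in duplicate, 0.5% v/v DMSO final. Mitochondria stained with 250 nM MitoTracker Red CMXRos for 30 min before formaldehyde fixation, imaged by high-content fluorescence; bidirectional fit versus DMSO.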

[20] = APR_HepG2_p53Act_72hr: Apredica 72-hour HepG2 Assay for p53 Activation (AID 2282923); details: high-content imaging, actives raise or lower the signal;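 further: average cellular p53 protein immunofluorescence intensity in HepG2 cells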
Method in brief: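 Fixed-cell p53 staining (sheep primary, Cy5 secondary) measured by fluorescence imaging following 72 hr treatment at 0.39–200 uM in 0.5% DMSO; DMSO served as negative control and baseline.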

Measured: AC50

Retinoic acid receptor alpha (Homo sapiens), sequence (P10276 whole entry, looked up): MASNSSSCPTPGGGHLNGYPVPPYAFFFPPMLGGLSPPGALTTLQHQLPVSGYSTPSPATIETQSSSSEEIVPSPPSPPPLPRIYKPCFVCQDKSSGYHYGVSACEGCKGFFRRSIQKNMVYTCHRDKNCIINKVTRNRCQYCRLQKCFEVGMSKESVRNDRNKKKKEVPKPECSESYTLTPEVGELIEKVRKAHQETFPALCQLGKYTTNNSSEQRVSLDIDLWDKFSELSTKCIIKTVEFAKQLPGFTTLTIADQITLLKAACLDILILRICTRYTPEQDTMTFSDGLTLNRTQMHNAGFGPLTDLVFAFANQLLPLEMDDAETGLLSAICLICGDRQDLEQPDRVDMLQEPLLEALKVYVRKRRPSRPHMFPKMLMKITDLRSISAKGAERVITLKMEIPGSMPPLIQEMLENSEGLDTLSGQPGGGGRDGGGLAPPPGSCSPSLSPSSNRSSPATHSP
Transcription factor E2F1 (Homo sapiens), sequence (Q01094 whole entry, looked up): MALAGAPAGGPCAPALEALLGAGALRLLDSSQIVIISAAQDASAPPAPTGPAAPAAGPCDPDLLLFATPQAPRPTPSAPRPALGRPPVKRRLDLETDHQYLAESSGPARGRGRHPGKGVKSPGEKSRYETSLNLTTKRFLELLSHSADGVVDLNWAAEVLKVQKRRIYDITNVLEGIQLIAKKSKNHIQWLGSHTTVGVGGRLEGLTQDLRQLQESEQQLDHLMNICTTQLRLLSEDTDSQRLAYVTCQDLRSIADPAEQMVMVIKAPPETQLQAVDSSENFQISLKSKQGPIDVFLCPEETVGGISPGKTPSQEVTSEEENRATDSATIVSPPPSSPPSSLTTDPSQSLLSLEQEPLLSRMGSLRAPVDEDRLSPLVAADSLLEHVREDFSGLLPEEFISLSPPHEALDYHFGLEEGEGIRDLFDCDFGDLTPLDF
CCAAT/enhancer-binding protein beta (Homo sapiens), sequence (P17676 whole entry, looked up): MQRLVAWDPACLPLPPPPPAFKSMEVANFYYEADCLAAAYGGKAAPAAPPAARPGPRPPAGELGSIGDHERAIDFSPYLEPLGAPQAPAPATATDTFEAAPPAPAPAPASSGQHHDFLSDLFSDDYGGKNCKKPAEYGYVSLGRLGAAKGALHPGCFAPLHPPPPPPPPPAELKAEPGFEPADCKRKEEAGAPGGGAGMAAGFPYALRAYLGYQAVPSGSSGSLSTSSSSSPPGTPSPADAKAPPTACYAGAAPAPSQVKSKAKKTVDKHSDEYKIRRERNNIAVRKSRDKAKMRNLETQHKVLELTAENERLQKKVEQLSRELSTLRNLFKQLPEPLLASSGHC
Aryl hydrocarbon receptor (Homo sapiens), sequence (P35869 whole entry, looked up): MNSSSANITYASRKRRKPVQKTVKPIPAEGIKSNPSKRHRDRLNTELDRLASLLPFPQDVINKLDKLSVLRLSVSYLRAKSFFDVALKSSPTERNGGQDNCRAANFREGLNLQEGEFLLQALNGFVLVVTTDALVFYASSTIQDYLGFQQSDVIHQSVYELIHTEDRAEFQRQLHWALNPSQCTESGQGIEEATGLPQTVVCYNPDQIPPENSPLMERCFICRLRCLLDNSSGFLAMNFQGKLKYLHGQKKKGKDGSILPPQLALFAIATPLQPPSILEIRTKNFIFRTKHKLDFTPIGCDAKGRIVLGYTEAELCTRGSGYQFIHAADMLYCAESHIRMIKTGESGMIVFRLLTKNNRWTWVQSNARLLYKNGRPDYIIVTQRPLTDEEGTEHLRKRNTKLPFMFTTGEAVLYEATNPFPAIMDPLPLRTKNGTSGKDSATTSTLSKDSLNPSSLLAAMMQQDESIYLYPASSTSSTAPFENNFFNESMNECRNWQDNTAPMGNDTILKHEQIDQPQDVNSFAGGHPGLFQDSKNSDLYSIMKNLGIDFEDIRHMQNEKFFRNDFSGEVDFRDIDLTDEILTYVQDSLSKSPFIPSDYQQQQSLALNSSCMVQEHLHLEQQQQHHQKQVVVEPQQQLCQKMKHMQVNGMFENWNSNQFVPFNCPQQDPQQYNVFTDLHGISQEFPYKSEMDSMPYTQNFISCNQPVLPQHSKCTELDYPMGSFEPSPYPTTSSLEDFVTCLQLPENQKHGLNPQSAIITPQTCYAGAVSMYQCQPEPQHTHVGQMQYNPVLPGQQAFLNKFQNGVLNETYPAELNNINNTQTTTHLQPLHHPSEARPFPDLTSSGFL

COCC(C)OCC(C)OCC(C)O (configuration not stated)
not listed: [18] | [19] | [20]
inactive: all other assays above

O=C(O)Cn1c(=O)n(Cc2ccc(Br)cc2F)c(=O)c2ccc(Cl)cc21
not listed: [19] | [20]
inactive: all other assays above

CCCCCCCCCCCCO
active: [7] 119 µM
not listed: [19] | [20]
inactive: all other assays above

CN(C)C(=O)C1(N2CCCCC2)CCN(CC[C@@]2(c3ccc(Cl)c(Cl)c3)CN(C(=O)c3ccccc3)CCO2)CC1
active: [1] 12.3 µM | [2] 6.87 µM | [4] 19.6 µM | [20] 20.2 µM | [8] 6.79 µM | [13] 0.463 µM
not listed: [18]
inactive: all other assays above

From PubChem BioAssay (EPA / NIEHS)
